This is an account of results in PubChem BioAssay.

Experiment [1] is described as follows: resazurin metabolic signal in HepG2 cells – cell-based, resazurin fluorescence, 24 h, PK04 Diversity Set, profiling panel (AID 1172). Also: test concentration not given here. The following applies: HepG2 viability, higher = more signal.
The nature of experiment [2]: budding yeast growth changes without added modifier – OD600, strain BY4716, 24 h, basal condition, primary screen (AID 1173). The conditions noted are these: S. cerevisiae BY4716 growth, OD600, 24 h; higher = more signal, called active from +8 up or from −8 down.
Experiment [3] can be described thus: viability profiling in MM1S myeloma cells – cell-based, resazurin fluorescence, basal, 24 h, PK04 Diversity Set, profiling panel (AID 1174).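 Also: MM1S multiple myeloma cell line; test concentration not given here.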 The following applies: higher = more signal, called active from +8 up or from −8 down.
Experiment [4] concerns the target Dihydroorotate dehydrogenase (quinone), mitochondrial (Plasmodium falciparum (isolate 3D7)) (UniProt Q08210). The experiment can be described thus: inhibition of P. falciparum DHODH – biochemical, C-terminal His tag, absorbance 600 nm, primary screen (AID 1175).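 Also: recombinant parasite enzyme with a five histidine tag at its C terminus; test concentration not given here.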 The following applies: PfDHODH enzyme, DCIP absorbance 600 nm; higher = more signal, called active from +8 up or from −8 down.

Experiment [5] can be described thus: inhibition of PAO1 biofilm formation – strain PAO1, LB-PBS medium, absorbance 600 nm, primary screen (AID 1176). Also: test concentration not given here. The following applies: P. aeruginosa PAO1 growth/biofilm, A600, 12 h; higher = more signal.
Experiment [6] can be described thus: growth modulation of vineyard yeast isolate – strain RM11-1a, OD600, basal, 24 h, primary screen (AID 1177).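 Also: cultures grown under basal conditions with no added stressor; test concentration not given here.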 The conditions noted are these: S. cerevisiae RM11-1a growth, OD600, 24 h; higher = more signal, called active from +8 up or from −8 down.
A short description of experiment [7]: growth of efflux-deficient E. coli DRC39 – strain DRC39, OD650, 24 h, E. coli filamentation inducers, primary screen (AID 1178).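 Also: growth measured as culture turbidity by optical density at 650 nm; test concentration not given here.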 The conditions noted are these: E. coli DRC39 acrAB, higher = more signal, called active from +8 up or from −8 down.
The nature of experiment [8]: growth of efflux-deficient E. coli DRC39 – strain DRC39, OD650, 48 h, E. coli filamentation inducers, primary screen (AID 1179).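 Also: screen aims at cell division blockers that make cells filament.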 The following applies: E. coli DRC39 delta-acrAB growth, higher = more signal, called active from +8 up or from −8 down.
A short description of experiment [9]: viability profiling in RPMI8226 myeloma cells – cell-based, resazurin fluorescence, basal, 24 h, PK04 Diversity Set, profiling panel (AID 1180).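 Also: RPMI8826 multiple myeloma cell line at 5000 cells per well; test concentration not given here.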 The conditions noted are these: higher = more signal.
The target in experiment [10] is E3 ubiquitin-protein ligase XIAP (Homo sapiens) (UniProt P98170). The experiment can be described thus: small molecules binding XIAP protein – biophysical, small-molecule microarray, fluorescence 635 nm, primary screen (AID 1181).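 Also: score merges 667 nm emission and signal to noise over triplicate slides.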 The following applies: higher = more signal.

The source made the active and inactive calls. Unless noted, no rule for the calls is given here.

Chain of Dihydroorotate dehydrogenase (quinone), mitochondrial (Plasmodium falciparum (isolate 3D7)) (Q08210 whole entry, looked up): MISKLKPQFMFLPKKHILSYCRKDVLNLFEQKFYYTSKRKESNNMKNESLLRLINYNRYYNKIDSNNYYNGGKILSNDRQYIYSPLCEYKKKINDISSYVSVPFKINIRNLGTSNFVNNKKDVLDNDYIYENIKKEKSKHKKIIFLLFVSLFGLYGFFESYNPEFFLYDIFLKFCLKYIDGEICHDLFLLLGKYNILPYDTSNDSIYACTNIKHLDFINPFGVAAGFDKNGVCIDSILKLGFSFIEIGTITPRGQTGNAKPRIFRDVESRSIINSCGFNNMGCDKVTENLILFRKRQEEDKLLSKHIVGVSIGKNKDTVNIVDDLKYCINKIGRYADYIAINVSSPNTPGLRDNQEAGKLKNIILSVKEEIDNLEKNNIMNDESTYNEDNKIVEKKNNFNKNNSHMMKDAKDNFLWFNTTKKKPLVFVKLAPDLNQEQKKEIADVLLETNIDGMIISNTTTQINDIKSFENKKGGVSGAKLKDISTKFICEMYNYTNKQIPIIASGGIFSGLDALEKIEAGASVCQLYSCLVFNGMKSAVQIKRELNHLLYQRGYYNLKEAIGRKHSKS
Chain of E3 ubiquitin-protein ligase XIAP (Homo sapiens) (P98170 whole entry, looked up): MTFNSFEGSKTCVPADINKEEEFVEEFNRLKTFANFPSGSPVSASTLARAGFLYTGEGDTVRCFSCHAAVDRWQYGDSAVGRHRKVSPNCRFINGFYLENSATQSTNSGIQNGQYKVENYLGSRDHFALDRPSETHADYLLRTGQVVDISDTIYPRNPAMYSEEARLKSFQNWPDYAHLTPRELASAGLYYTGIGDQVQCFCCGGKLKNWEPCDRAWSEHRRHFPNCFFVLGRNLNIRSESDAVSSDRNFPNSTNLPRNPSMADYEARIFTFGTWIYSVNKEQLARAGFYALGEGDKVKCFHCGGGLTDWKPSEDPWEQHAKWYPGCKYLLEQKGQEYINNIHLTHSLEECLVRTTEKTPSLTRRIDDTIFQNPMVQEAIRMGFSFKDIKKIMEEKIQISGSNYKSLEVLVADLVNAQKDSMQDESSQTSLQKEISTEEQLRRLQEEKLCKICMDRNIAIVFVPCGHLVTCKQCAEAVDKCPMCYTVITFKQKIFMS

As for `Cc1ccc(C(C)CC(O)C2C=CC3C(=O)N(c4ccccc4)C(=O)C3N2Nc2ccc([N+](=O)[O-])cc2)o1` (stereo not given), the z-score is 0.836 in experiment [1]; 0.124 (inactive) in experiment [2]; -0.171 (inactive) in [3]; 1.14 (inactive) in experiment [5]; 0.315 (inactive) in [6]; -0.975 (inactive) in [7]. The z-score in [8] was 0.178 (inactive); in experiment [9] it was 0.263. For the same compound, the figures for the composite z-score in experiment [4] and in experiment [10] were -0.071 (inactive) and 0.152, respectively.

Consider `COc1ccc(CCNC(=O)[C@@H]2c3ccccc3C(=O)N(C3Cc4ccccc4C3)[C@H]2c2ccc(CO)cc2)cc1`, for which the z-score is 0.763 in experiment [1]; 0.594 (inactive) in experiment [2]; -0.642 (inactive) in experiment [3]; 0.292 (inactive) in experiment [5]; 0.205 (inactive) in [6]; -0.195 (inactive) in experiment [7]. In addition, the results for the z-score in [8] and in [9] were 0.121 (inactive) and -0.303, respectively. The composite z-score in [4] is 0.441 (inactive); in experiment [10] it was 0.126.

As to `CN1C(=O)C2C=CC(C(O)c3cc(C(F)(F)F)cc(C(F)(F)F)c3)N(N3CCCCC3)C2C1=O` (stereo not given), the z-score in [1] was -0.55; in experiment [2], 1.36 (inactive); in experiment [3] it was -0.136 (inactive); in [5], 0.049 (inactive); in experiment [6], 2.29 (inactive); in [7] it was -0.289 (inactive). Further, the values for the z-score in experiment [8] and in [9] were -0.795 (inactive) and 0.493, respectively. The composite z-score in experiment [4] was 0.929 (inactive); in experiment [10] it was -0.295.

`COCCn1c(C(=O)N2CCCC2)cc2c1C[C@H]1CN(C(=O)c3ccccc3)[C@@](Cc3ccc(F)cc3)(C(=O)OC)[C@@H]21`: the z-score was 0.203 in experiment [1]; 0.734 (inactive) in [2]; -0.829 (inactive) in experiment [3]; 0.315 (inactive) in experiment [5]; 0.39 (inactive) in [6]; -0.0243 (inactive) in experiment [7]. The values for the z-score in [8] and in [9] were -0.622 (inactive) and -1.37, respectively. Moreover, the composite z-score in experiment [4] was -0.343 (inactive); in [10], 0.0927.

Turning to `O=C1O[C@H](c2ccccc2)[C@H](c2ccccc2)N2[C@H]1[C@@H](C(=O)Nc1nc3ccccc3s1)[C@]1(C(=O)Nc3ccc(C#CCCO)cc31)[C@H]2c1ccc(OCCO)cc1`, the z-score is -0.251 in experiment [1]; 1.2 (inactive) in experiment [2]; 0.527 (inactive) in experiment [3]; 1.85 (inactive) in experiment [5]; 1.67 (inactive) in experiment [6]; -0.567 (inactive) in experiment [7]. Also, the z-score was 0.161 (inactive) in experiment [8] and -1.3 in [9]. Further, the composite z-score in experiment [4] is -1.6 (inactive); in experiment [10], 0.0637.

Regarding `CC(C)(C)OC(=O)CC[C@@]12N=C(c3ccc(OCCCO)cc3)O[C@@H]1c1ccccc1N(CCS(=O)(=O)c1ccccc1)C2=O`, the z-score was -0.223 in experiment [1]; 0.508 (inactive) in experiment [2]; -1.95 (inactive) in experiment [3]; 0.218 (inactive) in experiment [5]; 1.44 (inactive) in experiment [6]; 1.25 (inactive) in [7]. Besides, the values for the z-score in experiment [8] and in experiment [9] were 1.56 (inactive) and -0.835, respectively. In addition, the composite z-score in experiment [4] is -0.298 (inactive); in experiment [10] it was 0.0801.

As for `COC(=O)[C@@]1(Cc2ccc(OC)cc2)[C@H]2c3cc(C(=O)N(C)C)n(CCN4CNCC4=O)c3C[C@H]2CN1C(=O)c1ccccc1`, the z-score was 0.642 in experiment [1]; 0.124 (inactive) in experiment [2]; 0.622 (inactive) in [3]; 0.371 (inactive) in experiment [5]; -0.188 (inactive) in [6]; 0.479 (inactive) in experiment [7]. For the same compound, the z-score was -0.318 (inactive) in experiment [8] and 0.777 in experiment [9]. The composite z-score is -0.72 (inactive) in [4] and 0.597 in [10].

Regarding `CN1C2C=C(CCCO)C(C3C(=O)N(C(N)=O)C(=O)C32)C1c1ccc(CN2CCCC2)cc1` (stereo not given), the z-score in [1] was -0.163; in [2], 0.464 (inactive); in experiment [3], -0.508 (inactive); in [5] it was 0.661 (inactive); in experiment [6], -0.56 (inactive); in [7], 0.359 (inactive). The z-score in experiment [8] is 0.259 (inactive); in experiment [9], -0.287. For the same compound, the composite z-score is -0.157 (inactive) in experiment [4] and -0.0703 in experiment [10].

`O=C1O[C@H](c2ccccc2)[C@H](c2ccccc2)N2[C@H]1[C@@H](C(=O)Nc1nc3ccccc3s1)[C@]1(C(=O)Nc3ccc(C#CC4(O)CCCCCC4)cc31)[C@H]2c1ccc(OCCO)cc1`: the z-score is -0.43 in [1]; 1.16 (inactive) in [2]; -1.4 (inactive) in [3]; 4.15 (inactive) in [5]; 0.773 (inactive) in experiment [6]; -0.34 (inactive) in experiment [7]. Further, the figures for the z-score in [8] and in experiment [9] were -0.706 (inactive) and -1.1, respectively. In addition, the composite z-score was -0.568 (inactive) in [4] and 0.167 in experiment [10].

Take `C=C(COC)/C(=C/C[C@@H](OC(C)=O)c1ccc(OCCO)cc1)c1cc(C(=O)OC)ccc1OC`: the z-score in [1] was 0.453; in experiment [2], 0.166 (inactive); in [3], -0.252 (inactive); in experiment [5], 0.862 (inactive); in experiment [6] it was 0.303 (inactive); in [7], 0.193 (inactive). In addition, the z-score was 0.0514 (inactive) in experiment [8] and -0.395 in experiment [9]. Also, the composite z-score in [4] is -0.72 (inactive); in experiment [10], -0.353.

As for `CCCC[C@H]1OB(O)C[C@H]2C1=C(COc1ccccc1)C[C@H]1C(=O)N(C)C(=O)[C@H]12`, the z-score in experiment [1] was -0.0384; in experiment [2], -2.57 (inactive); in experiment [3] it was -0.508 (inactive); in [5], -0.0946 (inactive); in experiment [6] it was -0.798 (inactive); in [7], -0.121 (inactive). Moreover, the z-score in [8] is -0.316 (inactive); in experiment [9] it was -0.59. Also, the composite z-score in experiment [4] is -0.514 (inactive); in experiment [10], -0.031.

Regarding `[N-]=[N+]=NCc1ccccc1[C@@H]1OC(c2ccc(OCCCO)cc2)=N[C@]1(CCS(=O)(=O)c1ccccc1)C(=O)NCc1ccccc1`, the z-score is 0.239 in experiment [1]; 0.743 (inactive) in experiment [2]; -0.304 (inactive) in experiment [3]; 0.882 (inactive) in experiment [5]; 0.797 (inactive) in experiment [6]; 0.198 (inactive) in [7]. The z-score in experiment [8] is -0.678 (inactive); in experiment [9], 0.144. For the same compound, the composite z-score is 0.59 (inactive) in [4] and 0.194 in experiment [10].
